Experimental data reported in PubChem BioAssay (NCATS).
Results filed as inconclusive are left out. A call without a number means that no potency is given here. Activity calls are given as the source filed them. Calls follow the shape of the dose curve; as a rule, active = well fitted inhibition curve with a large enough effect; inconclusive = small, poorly fitted or top-dose-only effect; inactive = no such curve, though single readings can be large or run the other way.

Experiment: qHTS assay for measurement of the activity of small molecule inhibitors on Zika virus induced Caspase-3 activity in human iPSC derived neural progenitor cells (hNPCs) (AID 1224857); also: nearly all actives have a fitted effect of over 65% in size
Conditions: hNPCs ZIKV-induced caspase-3/7, Caspase-Glo luminescence, 6 h; series mostly up to 45.7 µM
In short: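 In medium with heparin 2 ug/ml and cyclopamine 2 uM, hNPCs (350 cells/well) received compound for one hour and then Zika virus at 2 FFU/cell; caspase activity was measured by Caspase-Glo 3/7 luminescence 6 h post-infection.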

| SMILES | Potency |
| --- | --- |
| Cc1cnc(CNC(=O)c2c(=O)c3ccc(N4CCCN(C)CC4)nc3n3c2sc2ccccc23)cn1 | inactive |
| CCC[C@H](N[C@@H](C)C(=O)N1[C@@H]2CCCC[C@H]2C[C@H]1C(=O)O)C(=O)OCC | inactive |
| CCn1c(-c2nonc2N)nc2cncc(CNC3CCNCC3)c21 | inactive |
| Cn1c(=O)c(-c2c(Cl)cccc2Cl)cc2cnc(Nc3cccc(C(=O)O)c3)nc21 | inactive |
| O=C1NC(=O)C(c2cnc3ccccn23)=C1c1cn2c3c(cccc13)CN(C(=O)N1CCOCC1)CC2 | inactive |
| Cc1c(-c2cccc3c(CCCOc4cccc5ccccc45)c(C(=O)O)n(Cc4cccnc4)c23)c(COc2ccc(N3CCN([S+](=O)([O-])N(C)C)CC3)cc2)nn1C | inactive |
| O=C(Nc1cccc(C(F)(F)F)c1)Nc1cc(S(=O)(=O)NC2CC2)ccc1-c1ccsc1 | inactive |
| CC(=O)NCCC(=O)N[C@@H](CCC(N)=O)C(=O)N[C@@H](CO)C(=O)N[C@@H](CCC(N)=O)C(=O)N[C@@H](CCC(N)=O)C(=O)N[C@H](C(=O)N[C@@H](Cc1ccccc1)C(=O)N[C@]1(C)CCCCCCC=CCCC[C@@](C)(C(=O)N[C@@H](CCC(N)=O)C(=O)N[C@@H](CC(N)=O)C(N)=O)NC(=O)[C@H](CC(C)C)NC(=O)[C@H](CC(C)C)NC(=O)[C@@H](CCCNC(=N)N)NC(=O)[C@H](Cc2c[nH]c3ccccc23)NC(=O)[C@H](CC(C)C)NC(=O)[C@H](CC(N)=O)NC1=O)[C@H](C)O | inactive |
| C=C1c2cccc(O)c2C(O)=C2C(=O)[C@@]3(O)C(O)=C(C(N)=O)C(=O)[C@@H](N(C)C)[C@@H]3[C@@H](O)[C@H]12 | inactive |
| C[C@@]1(c2cc(-c3cncnc3)c(F)cc2F)CCSC(N)=N1 | inactive |
| Cc1cc(CS(=O)(=O)c2ccccc2)cc(OCc2ccc(CN3CCC[C@H]3CO)cc2)c1 | inactive |
| O=C1Nc2ccc(I)cc2C1=Cc1cc(Br)c(O)c(Br)c1 | inactive |
| CCc1cccc(CC)c1NC(=O)N1Cc2[nH]nc(NC(=O)c3ccc(N4CCN(C)CC4)cc3)c2C1 | inactive |
| Nc1[nH]nc2nnc(-c3c(-c4ccccc4)nn4ccccc34)cc12 | inactive |
| Cc1nc(NC(=O)N2CCC[C@@H]2C(N)=O)sc1-c1csc(C(C)(C)C)n1 | inactive |
| CCCCc1ccc(NS(=O)(=O)c2ccc(C)c(C(=O)N3CCN(c4cccc(C)c4C)CC3)c2)cc1 | inactive |

| SMILES | Potency |
| --- | --- |
| CCNC(=O)c1noc(-c2cc(C(C)C)c(O)cc2O)c1-c1ccc(CN2CCOCC2)cc1 | inactive |
| N#CC1(c2cccc(C(=O)Nc3cc(Oc4ccc5nc(NC(=O)C6CC6)sc5n4)ccc3F)c2Cl)CC1 | inactive |
| CC1C(=O)OC2C(O)C34C5CC(C(C)(C)C)C36C(OC(=O)C6O)OC4(C(=O)O5)C12O (configuration not stated) | inactive |
| CN(C)CCOc1ccc(C(=C(CCCl)c2ccccc2)c2ccccc2)cc1 | inactive |
| COc1ccc(-c2cc(=O)c3c(O)cc(O[C@@H]4O[C@H](CO[C@@H]5O[C@@H](C)[C@H](O)[C@@H](O)[C@@H]5O)[C@@H](O)[C@H](O)[C@@H]4O)cc3o2)cc1O | inactive |
| CCCCC(C)(C)[C@H](O)C=C[C@H]1[C@H](O)CC(=O)[C@H]1CC=CCCCC(=O)O | inactive |
| CC1(COc2ccc3c(c2)ncn3-c2ccc3cccc(N4CCC(N)CC4)c3n2)COC1 | inactive |
| O=C(NCCCCN1CCOCC1)c1cc2ccccc2o1 | inactive |
| CC(=O)O[C@]1(C(C)=O)CC[C@H]2[C@@H]3C=C(Cl)C4=CC(=O)[C@@H]5C[C@H]5[C@]4(C)[C@@H]3CC[C@@]21C | inactive |
| CCC[C@H](Nc1nc(-c2ccc(NC(=O)NCC)c(OC)c2)ncc1C)c1cccnc1 | inactive |
| COc1cc2nc(-c3cc(F)ccc3O)nc(N[C@@H]3CNC[C@@H]3C(C)(C)O)c2cc1OC | inactive |
| O=C(Nc1cccc2c(=O)cc(-c3nn[nH]n3)oc12)c1ccc(OCCCCc2ccccc2)cc1 | inactive |
| CC[C@H](C=C[C@@H](C)[C@H]1CC[C@H]2[C@@H]3CC=C4C[C@@H](O)CC[C@]4(C)[C@@H]3CC[C@]12C)C(C)C | inactive |
| CN1CCC(COc2cnc(-c3cccc(Cn4nc(-c5cccc(C#N)c5)ccc4=O)c3)nc2)CC1 | inactive |
| CC(C)Oc1cc(Nc2nc(N[C@@H](C)c3ccc(F)cn3)ncc2Cl)[nH]n1 | inactive |
| CC[C@]1(O)C[C@H]2CN(CCC3=c4ccccc4=N[C]3[C@@](C(=O)OC)(c3cc4c(cc3OC)N(C)[C@H]3[C@@](O)(C(N)=O)[C@H](O)[C@]5(CC)C=CCN6CC[C@]43[C@@H]65)C2)C1 | inactive |
